Experiment [1] has as its target human Adrenergic, Beta 1 Receptor (Adrb1), ADRB1 (gene 153) (UniProt P08588). In words: NVS_GPCR_hAdrb1: NovaScreen (NVS) G Protein-Coupled Receptor Assay for human Adrenergic, Beta 1 Receptor (Adrb1) (AID 2283258). In a few lines:
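Cell-free radioligand displacement on receptor from human neuroepithelioma cells; 2 h after dosing, filter-based scintillation counting. Primary screen in duplicate at 25 uM, actives retested in concentration series; loss of signal vs DMSO baseline.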

Experiment [2] concerns the target human Adrenergic, Alpha 2c Receptor (Adra2C), ADRA2C (gene 152) (UniProt P18825). As to the kind of experiment: NVS_GPCR_hAdra2C: NovaScreen (NVS) G Protein-Coupled Receptor Assay for human Adrenergic, Alpha 2c Receptor (Adra2C) (AID 2283259). In a few lines:
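Radioligand binding on Sf9-expressed receptor membranes, 1 h after chemical dosing, filter-based scintillation read-out. Loss of binding fitted positively versus DMSO; primary duplicate screen at 25 uM, actives retested in concentration series.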

Experiment [3] deals with Beta-2 adrenergic receptor (Homo sapiens) (UniProt P07550). As to the kind of experiment: NVS_GPCR_hAdrb2: NovaScreen (NVS) G Protein-Coupled Receptor Assay for human Adrenergic, Beta 2 Receptor (Adrb2) (AID 2283261). In short, it runs like this: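 Filter-based radioligand binding using receptor prepared from CHO cells, 1 h incubation, scintillation counting. Primary screen in duplicate at 25 uM, actives retested in concentration series; loss of binding relative to DMSO.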

Experiment [4] addresses human Adrenergic, Beta 3 Receptor (Adrb3), ADRB3 (gene 155) (UniProt P13945). As to the kind of experiment: NVS_GPCR_hAdrb3: NovaScreen (NVS) G Protein-Coupled Receptor Assay for human Adrenergic, Beta 3 Receptor (Adrb3) (AID 2283262). As to the method:
NVS_GPCR_hAdrb3 is a biochemical, single-readout assay that uses extracted gene-proteins from SK-N-MC pretreated with isoproteronol and 8-bromo-cAMP in a cell-free assay. Measurements were taken 1 hour after chemical dosing in a 48-well plate.NVS_GPCR_hAdrb3 is one of one assay component(s) measured or calculated from the NVS_GPCR_hAdrb3 assay. It is designed to make measurements of radioligand binding, a form of binding reporter, as detected with scintillation counting signals by Filter-based radiodetection technology.Data from the assay component NVS_GPCR_hAdrb3 was analyzed into 1 assay endpoint. This assay endpoint, NVS_GPCR_hAdrb3, was analyzed in the positive analysis fitting direction relative to DMSO as the negative control and baseline of activity. Using a type of binding reporter, loss-of-signal activity can be used to understand changes in the binding as they relate to the gene ADRB3. Furthermore, this assay endpoint can be referred to as a primary readout, because the performed assay has only produced 1 assay endpoint. To generalize the intended target to other relatable targets, this assay endpoint is annotated to the gpcr intended target family, where the subfamily is rhodopsin-like receptor. […]

For experiment [5], the target named is human Adenosine A2a Receptor (AdoRA2a), ADORA2A (gene 135) (UniProt P29274). In words: NVS_GPCR_hAdoRA2a: NovaScreen (NVS) G Protein-Coupled Receptor Assay for human Adenosine A2a Receptor (AdoRA2a) (AID 2283256). In a few lines: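 Cell-free radioligand binding on membranes from HEK293 expressing the receptor; competitive displacement read 1.5 h after dosing by filter-based scintillation counting. Primary screen in duplicate at 25 uM; actives followed in concentration series, with DMSO as baseline.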

For experiment [6], the target named is Type-1 angiotensin II receptor (Homo sapiens) (UniProt P30556). In words: NVS_GPCR_hAT1: NovaScreen (NVS) G Protein-Coupled Receptor Assay for human Angiotensin II receptor type 1 (AT1) (AID 2283263). In a few lines: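 Membranes from KAN-TS cells; radioligand competitive displacement, 3 h, filtration and scintillation counting. Single-point duplicate screen at 25 uM, then concentration-response up to 50 uM for hits; loss of signal fitted versus DMSO.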

In experiment [7] the target is human Endothelin Receptor Type A (ETA), EDNRA (gene 1909) (UniProt P25101). In words: NVS_GPCR_hETA: NovaScreen (NVS) G Protein-Coupled Receptor Assay for human Endothelin Receptor Type A (ETA) (AID 2283265). In a few lines: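 Cell-free radioligand displacement using SH-SY5Y-derived protein, 3 h incubation, filter-based scintillation counting. Primary screen in duplicate at 25 uM; actives then run in concentration-response up to 50 uM; loss of binding fitted versus DMSO.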

The target in experiment [8] is human Dopamine Receptor D2 (DRD2), DRD2 (gene 1813) (UniProt P14416). In words: NVS_GPCR_hDRD2s: NovaScreen (NVS) G Protein-Coupled Receptor Assay for human Dopamine Receptor D2 (DRD2) (AID 2283266). As to the method: NVS_GPCR_hDRD2s is a biochemical, single-readout assay that uses extracted gene-proteins from CHO in a cell-free assay. Measurements were taken 1.5 hours after chemical dosing in a 96-well plate.NVS_GPCR_hDRD2s is one of one assay component(s) measured or calculated from the NVS_GPCR_hDRD2s assay. It is designed to make measurements of radioligand binding, a form of binding reporter, as detected with scintillation counting signals by Filter-based radiodetection technology.Data from the assay component NVS_GPCR_hDRD2s was analyzed into 1 assay endpoint. This assay endpoint, NVS_GPCR_hDRD2s, was analyzed in the positive analysis fitting direction relative to DMSO as the negative control and baseline of activity. Using a type of binding reporter, loss-of-signal activity can be used to understand changes in the binding as they relate to the gene DRD2. Furthermore, this assay endpoint can be referred to as a primary readout, because the performed assay has only produced 1 assay endpoint. To generalize the intended target to other relatable targets, this assay endpoint is annotated to the gpcr intended target family, where the subfamily is rhodopsin-like receptor.
Binding assays used specific radioligands (tritiated, iodinated) with non-radioactive competitive displacement ligands in agonist or antagonist protocols (as indicated) and various reference compounds and inhibitors to titrate specific binding to receptors and transporters. Most enzyme assays (CYPs, kinases, phosphatases, proteases, HDACs) used recombinant protein and specific substrates (fluorescence mostly, some colorimetric and radioactive) and inhibitors, followed by a biochemical separation of substrate and product. All assays for the biochemical HTS were initially run in duplicate at a single concentration (10 uM for CYP450 assays and 25 uM for all others). […] Each assay was run with positive and negative controls, and concurrent controls on every plate. […]

Experiment [9] concerns the target human Adrenergic, Alpha 2A Receptor (Adra2A), ADRA2A (gene 150) (UniProt P08913). As to the kind of experiment: NVS_GPCR_hAdra2A: NovaScreen (NVS) G Protein-Coupled Receptor Assay for human Adrenergic, Alpha 2A Receptor (Adra2A) (AID 2283257). In a few lines:
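Radioligand filter-binding was run on HT29-derived membranes, cell-free, read by scintillation counting 1 h after dosing. Primary screening was in duplicate at 25 uM, with concentration series in follow-up. Loss of signal versus DMSO indicates displacement.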

In experiment [10] the target is human Dopamine Receptor D4.4 (DRD4.4), DRD4 (gene 1815) (UniProt P21917). As to the kind of experiment: NVS_GPCR_hDRD4.4: NovaScreen (NVS) G Protein-Coupled Receptor Assay for human Dopamine Receptor D4.4 (DRD4.4) (AID 2283264). In short, it runs like this:
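Radioligand displacement on human DRD4.4 from CHO-derived membranes, 1 hour incubation, bound counts read by filtration and scintillation. Primary screen in duplicate at 25 uM; actives followed up in concentration series.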

Records with an inconclusive call do not appear. Active and inactive are the calls of the source. The calls were made as follows: active = hit-call score of the fitted dose curve at least 0.9, where 1 is the maximum; inconclusive = response in the unintended direction; inactive = score below 0.9.

Chain of human Adenosine A2a Receptor (AdoRA2a), ADORA2A (gene 135) (P29274 whole entry, looked up): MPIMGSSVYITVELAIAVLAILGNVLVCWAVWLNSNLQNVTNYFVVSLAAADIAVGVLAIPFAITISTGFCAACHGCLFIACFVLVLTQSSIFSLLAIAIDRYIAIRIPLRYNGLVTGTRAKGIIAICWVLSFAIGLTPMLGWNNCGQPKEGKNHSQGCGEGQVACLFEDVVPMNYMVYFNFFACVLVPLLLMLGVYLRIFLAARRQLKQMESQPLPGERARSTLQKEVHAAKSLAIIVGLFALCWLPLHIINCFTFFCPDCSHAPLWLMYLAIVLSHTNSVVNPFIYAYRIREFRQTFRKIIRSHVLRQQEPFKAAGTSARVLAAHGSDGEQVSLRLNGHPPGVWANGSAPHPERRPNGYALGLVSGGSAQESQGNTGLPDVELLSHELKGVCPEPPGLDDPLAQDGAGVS
Chain of Beta-2 adrenergic receptor (Homo sapiens) (P07550 whole entry, looked up): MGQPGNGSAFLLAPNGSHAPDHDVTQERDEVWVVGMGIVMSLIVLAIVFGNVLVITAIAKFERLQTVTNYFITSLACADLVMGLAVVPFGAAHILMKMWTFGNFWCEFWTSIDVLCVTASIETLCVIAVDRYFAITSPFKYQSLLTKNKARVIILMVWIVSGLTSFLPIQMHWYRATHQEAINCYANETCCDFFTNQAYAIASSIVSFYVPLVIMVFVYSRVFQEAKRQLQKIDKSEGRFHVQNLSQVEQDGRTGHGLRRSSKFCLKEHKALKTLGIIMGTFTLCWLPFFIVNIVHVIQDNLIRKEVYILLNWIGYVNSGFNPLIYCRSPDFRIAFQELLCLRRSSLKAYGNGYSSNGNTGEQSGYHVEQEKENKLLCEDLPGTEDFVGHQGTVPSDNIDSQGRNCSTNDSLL
Chain of Type-1 angiotensin II receptor (Homo sapiens) (P30556 whole entry, looked up): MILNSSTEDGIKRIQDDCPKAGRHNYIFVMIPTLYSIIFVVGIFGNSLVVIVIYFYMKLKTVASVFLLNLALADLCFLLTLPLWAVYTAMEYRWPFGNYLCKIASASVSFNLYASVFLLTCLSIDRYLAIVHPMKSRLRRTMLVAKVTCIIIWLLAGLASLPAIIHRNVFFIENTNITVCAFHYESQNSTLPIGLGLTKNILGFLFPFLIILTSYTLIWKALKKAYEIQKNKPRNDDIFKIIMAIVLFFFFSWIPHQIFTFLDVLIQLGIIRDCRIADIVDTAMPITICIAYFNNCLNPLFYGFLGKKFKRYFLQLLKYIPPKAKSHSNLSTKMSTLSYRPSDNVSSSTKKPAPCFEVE
Chain of human Dopamine Receptor D2 (DRD2), DRD2 (gene 1813) (P14416 whole entry, looked up): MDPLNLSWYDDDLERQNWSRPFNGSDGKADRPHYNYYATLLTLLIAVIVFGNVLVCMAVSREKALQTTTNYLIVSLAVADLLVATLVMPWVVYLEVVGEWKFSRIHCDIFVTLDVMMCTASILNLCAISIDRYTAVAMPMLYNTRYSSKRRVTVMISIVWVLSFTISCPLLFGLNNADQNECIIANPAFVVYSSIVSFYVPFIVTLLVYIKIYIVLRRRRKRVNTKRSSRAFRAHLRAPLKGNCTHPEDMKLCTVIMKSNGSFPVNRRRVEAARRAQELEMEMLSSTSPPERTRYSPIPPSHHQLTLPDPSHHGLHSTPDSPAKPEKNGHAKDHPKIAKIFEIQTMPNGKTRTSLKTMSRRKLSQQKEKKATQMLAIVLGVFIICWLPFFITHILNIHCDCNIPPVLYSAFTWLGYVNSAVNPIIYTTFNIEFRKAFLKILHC
Chain of human Adrenergic, Beta 1 Receptor (Adrb1), ADRB1 (gene 153) (P08588 whole entry, looked up): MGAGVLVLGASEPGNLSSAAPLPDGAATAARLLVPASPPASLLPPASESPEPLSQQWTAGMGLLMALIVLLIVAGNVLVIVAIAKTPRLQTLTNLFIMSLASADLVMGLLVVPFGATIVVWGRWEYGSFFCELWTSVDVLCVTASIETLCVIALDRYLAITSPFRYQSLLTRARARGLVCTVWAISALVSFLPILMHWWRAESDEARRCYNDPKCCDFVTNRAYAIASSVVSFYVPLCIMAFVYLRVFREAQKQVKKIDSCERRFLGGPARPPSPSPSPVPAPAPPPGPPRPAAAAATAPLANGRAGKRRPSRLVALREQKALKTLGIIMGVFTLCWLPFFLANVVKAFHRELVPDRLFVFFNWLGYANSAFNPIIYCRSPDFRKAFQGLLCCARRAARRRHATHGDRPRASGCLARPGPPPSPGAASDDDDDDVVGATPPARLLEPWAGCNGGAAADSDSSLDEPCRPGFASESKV
Chain of human Adrenergic, Alpha 2c Receptor (Adra2C), ADRA2C (gene 152) (P18825 whole entry, looked up): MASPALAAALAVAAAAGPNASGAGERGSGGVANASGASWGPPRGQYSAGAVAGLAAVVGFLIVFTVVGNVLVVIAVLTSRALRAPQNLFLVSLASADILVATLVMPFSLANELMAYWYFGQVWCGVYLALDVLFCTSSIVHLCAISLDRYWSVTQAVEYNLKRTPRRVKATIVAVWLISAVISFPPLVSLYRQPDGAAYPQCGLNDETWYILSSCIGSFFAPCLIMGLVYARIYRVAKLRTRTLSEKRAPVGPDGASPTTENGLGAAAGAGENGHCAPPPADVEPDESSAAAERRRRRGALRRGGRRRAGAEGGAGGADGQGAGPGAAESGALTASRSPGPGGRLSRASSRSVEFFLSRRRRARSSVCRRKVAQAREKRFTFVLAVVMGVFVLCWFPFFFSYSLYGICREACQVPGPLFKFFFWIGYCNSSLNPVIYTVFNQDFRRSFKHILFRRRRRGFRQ
Chain of human Adrenergic, Alpha 2A Receptor (Adra2A), ADRA2A (gene 150) (P08913 whole entry, looked up): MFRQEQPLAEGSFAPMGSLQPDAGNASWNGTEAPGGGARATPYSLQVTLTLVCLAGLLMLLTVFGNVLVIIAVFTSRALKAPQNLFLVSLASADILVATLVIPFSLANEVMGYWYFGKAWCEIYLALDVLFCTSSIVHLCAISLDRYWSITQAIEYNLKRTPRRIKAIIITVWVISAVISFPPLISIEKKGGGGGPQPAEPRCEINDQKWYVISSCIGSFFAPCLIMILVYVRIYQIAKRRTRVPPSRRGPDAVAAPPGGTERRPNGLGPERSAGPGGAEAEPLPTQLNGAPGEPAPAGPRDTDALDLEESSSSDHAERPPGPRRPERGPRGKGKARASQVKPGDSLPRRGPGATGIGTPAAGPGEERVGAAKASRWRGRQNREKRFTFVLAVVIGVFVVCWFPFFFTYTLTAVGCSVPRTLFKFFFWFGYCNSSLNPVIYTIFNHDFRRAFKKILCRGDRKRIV
Chain of human Adrenergic, Beta 3 Receptor (Adrb3), ADRB3 (gene 155) (P13945 whole entry, looked up): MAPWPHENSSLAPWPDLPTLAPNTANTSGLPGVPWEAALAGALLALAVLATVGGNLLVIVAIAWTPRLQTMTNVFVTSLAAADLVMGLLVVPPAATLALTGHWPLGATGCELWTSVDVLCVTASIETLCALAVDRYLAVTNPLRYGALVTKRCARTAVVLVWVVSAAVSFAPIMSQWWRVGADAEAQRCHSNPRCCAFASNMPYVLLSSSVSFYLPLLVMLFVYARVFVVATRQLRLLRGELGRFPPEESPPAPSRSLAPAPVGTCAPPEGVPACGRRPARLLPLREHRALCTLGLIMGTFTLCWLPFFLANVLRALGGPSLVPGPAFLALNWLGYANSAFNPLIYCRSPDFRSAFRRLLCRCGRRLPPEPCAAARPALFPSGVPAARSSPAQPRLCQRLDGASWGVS
Chain of human Dopamine Receptor D4.4 (DRD4.4), DRD4 (gene 1815) (P21917 whole entry, looked up): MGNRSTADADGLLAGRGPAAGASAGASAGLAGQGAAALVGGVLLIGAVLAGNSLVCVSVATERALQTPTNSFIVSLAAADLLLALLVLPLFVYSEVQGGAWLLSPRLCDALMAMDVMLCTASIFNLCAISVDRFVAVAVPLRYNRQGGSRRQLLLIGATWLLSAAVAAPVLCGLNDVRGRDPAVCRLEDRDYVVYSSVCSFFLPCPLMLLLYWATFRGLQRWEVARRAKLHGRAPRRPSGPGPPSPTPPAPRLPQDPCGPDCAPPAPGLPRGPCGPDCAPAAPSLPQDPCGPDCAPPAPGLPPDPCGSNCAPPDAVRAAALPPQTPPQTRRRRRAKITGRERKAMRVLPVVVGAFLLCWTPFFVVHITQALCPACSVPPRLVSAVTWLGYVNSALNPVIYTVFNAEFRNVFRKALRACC
Chain of human Endothelin Receptor Type A (ETA), EDNRA (gene 1909) (P25101 whole entry, looked up): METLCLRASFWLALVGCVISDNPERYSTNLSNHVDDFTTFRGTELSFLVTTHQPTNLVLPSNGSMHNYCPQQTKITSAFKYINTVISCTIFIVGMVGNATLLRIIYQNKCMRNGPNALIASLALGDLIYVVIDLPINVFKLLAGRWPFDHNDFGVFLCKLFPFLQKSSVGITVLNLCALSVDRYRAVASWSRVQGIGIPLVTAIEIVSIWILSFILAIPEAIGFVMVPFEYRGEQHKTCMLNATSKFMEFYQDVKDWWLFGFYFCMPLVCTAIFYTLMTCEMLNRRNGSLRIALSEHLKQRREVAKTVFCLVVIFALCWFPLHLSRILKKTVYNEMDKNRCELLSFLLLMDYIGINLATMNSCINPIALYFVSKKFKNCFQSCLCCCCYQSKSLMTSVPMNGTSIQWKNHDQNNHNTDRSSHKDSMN

For the compound `CC(C)(c1ccc(O)cc1)c1ccc(O)cc1`, the result in [1], in experiment [2], in [3] and in experiment [4] was inactive.

In general, AC50 refers to the concentration giving half of the maximal activity seen. For the compound `c1ccc2[nH]c(-c3cscn3)nc2c1`, in experiment [5], the AC50 was 4.91 µM (active).

Turning to `CCOC(=O)C(C)Oc1ccc(Oc2cnc3cc(Cl)ccc3n2)cc1` (configuration not stated), in experiment [2], the call was inactive.

Consider `CCCCC(CC)CN1C(=O)C2C3C=CC(C3)C2C1=O` (configuration not stated), for which the call in [3] was inactive.

Consider `CCCCCCC(C)OC(=O)COc1nc(F)c(Cl)c(N)c1Cl` (configuration not stated), for which the result in experiment [6] was inactive.

With `COCCO`, the result in [6] was inactive.

Consider `S=C(S)NCCNC(=S)S.[Mn+2].[S-]C([S-])=NCCN=C([S-])[S-].[Zn+2]`, for which the compound was called inactive in experiment [6], in experiment [7] and in experiment [8].

As for `CCCOC(=O)c1ccc(C(=O)OCCC)nc1`, in [5], the AC50 is 15.2 µM (active).

As for `COC(=O)c1ccccc1S(=O)(=O)NC(=O)Nc1nc(OC(F)F)cc(OC(F)F)n1`, the compound was called inactive in [3].

Regarding `COC(=O)c1cccc(C)c1S(=O)(=O)NC(=O)Nc1nc(OCC(F)(F)F)nc(N(C)C)n1`, the AC50 in experiment [5] is 6.04 µM (active).

Take `COC(=O)CSc1cc(N=c2sc(=O)n3n2CCCC3)c(F)cc1Cl`: the outcome in [9] was inactive.

In the case of `S=C([S-])NCCNC(=S)[S-].[Mn+2]`, the result in experiment [8] was inactive.

Regarding `Oc1ccc(C(c2ccc(O)cc2)C(Cl)(Cl)Cl)cc1`, the compound was called inactive in experiment [1] and in [3]. Moreover, the figures for the half-maximal activity concentration (AC50) in experiment [2] and in experiment [8] were 6.88 µM (active) and 25 µM (active), respectively.

On to `CCOC(=O)[C@H](C)Oc1ccc(Oc2nc3ccc(Cl)cc3o2)cc1`, for which the outcome in experiment [2] was inactive.

In the case of `N#CSCSc1nc2ccccc2s1`, the AC50 in [9] is 4.68 µM (active); in experiment [6], 9.3 µM (active).

For `CCNc1nc(N)nc(Cl)n1`, in experiment [5], the concentration at half-maximal activity (AC50) is 9.05 µM (active).

On to `C=CCOC(Cn1ccnc1)c1ccc(Cl)cc1Cl` (configuration not stated), for which, in experiment [9], the AC50 was 16.4 µM (active). Further, the result in experiment [3] was inactive.

For `O=C(c1ccc(O)cc1O)c1ccc(O)cc1O`, the compound was classed as inactive in [5] and in experiment [10].

On to `CC(C)CCCCCCc1ccc(O)cc1`, for which the compound was classed as inactive in experiment [5]. Moreover, the concentration at half-maximal activity (AC50) in experiment [1] was 38 µM (active).

In the case of `CCOC(=O)C(C)Oc1ccc(Oc2nc3ccc(Cl)cc3o2)cc1` (configuration not stated), in [2], the compound was called inactive.
